Assay outcomes: PubChem, National Center for Advancing Translational Sciences (NCATS)
An excerpt weighted towards active compounds, which were near 0.39% of everything screened.
GLS inh = qHTS for Inhibitors of Glutaminase (GLS) | Glutaminase kidney isoform, mitochondrial (Homo sapiens), O94925 | GLS enzymatic activity, qHTS titration | Potency, µM (top dose mostly 45.5 µM), without a hit: at the highest dose activity change, negative = inhibition, most hits filed as inhibitors | 410,000 compounds, 0.21% hits | AID 624170, 2012; further: on the % scale 0 is the no-effect control and ±100 the full control effect
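Compounds were pin-transferred onto hKGA, after which L-glutamine (1 mM solution) and a detection mix of glutamate oxidase, HRP and Amplex Red were added. Initial and 30 min RT fluorescence reads were collected.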
Tb PFK inh = qHTS Assay to Find Inhibitors of T. brucei phosphofructokinase | ATP-dependent 6-phosphofructokinase (Trypanosoma brucei brucei), O15648 | T. brucei PFK, ADP-Glo luminescence | Potency, µM (titrated, usually from 57.5 µM), for inactives: top-dose activity, negative = inhibition, most hits filed as inhibitors | 330,000 compounds, 0.17% hits;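 further: 0% = uninhibited 1x PFK enzyme wells and -100% = no-enzyme wells; nearly all actives have a fitted effect of over 60% in size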
Target sequence (O15648 whole entry, looked up): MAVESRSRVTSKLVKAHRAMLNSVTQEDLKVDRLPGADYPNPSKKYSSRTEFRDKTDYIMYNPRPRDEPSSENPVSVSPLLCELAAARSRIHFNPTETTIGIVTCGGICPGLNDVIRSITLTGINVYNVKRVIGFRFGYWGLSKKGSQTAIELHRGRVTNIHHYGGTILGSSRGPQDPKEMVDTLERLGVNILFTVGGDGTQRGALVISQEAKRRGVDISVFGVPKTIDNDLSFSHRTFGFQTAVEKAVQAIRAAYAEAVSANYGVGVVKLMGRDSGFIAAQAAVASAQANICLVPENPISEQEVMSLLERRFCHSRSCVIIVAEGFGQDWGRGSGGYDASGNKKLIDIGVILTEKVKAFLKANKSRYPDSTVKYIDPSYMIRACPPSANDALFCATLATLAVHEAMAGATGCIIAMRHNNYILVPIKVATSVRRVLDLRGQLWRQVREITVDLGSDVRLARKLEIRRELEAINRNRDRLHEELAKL
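In TEA buffer at pH 8.0 with 5 mM MgCl2, enzyme (1.25 nM) converted F6P (0.5 mM) and ATP (0.1 mM) for 45 min at room temperature. ADP product was read by luciferase luminescence.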
p53 reactivation = qHTS assay for re-activators of p53 using a Luc reporter | H1299 p53-A138V BP100-luciferase reporter, luminescence, 24 h | Potency, µM (top dose mostly 92.2 µM), inactives show at the top dose activity change, positive = activation, usual class: activators | 320,000 compounds, 0.063% hits; further: % of control where 0% means no effect; nearly all actives have a fitted effect of over 45% in size
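H1299 (p53-null), stable ts p53-A138V + BP100-Luc; 1000 cells/well, Opti-MEM/10% FBS; cpd 4 pt, 1:5; 24 h, 37 deg C, 5% CO2; detection reagent 10 min RT; luminescence.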
USP2a inh = qHTS Assay for Inhibitors of Ubiquitin-specific Protease USP2a Using CHOP2 as the Reporter | USP2 core, Ub-CHOP2 coupled fluorogenic reporter, 485/531 | Ubiquitin carboxyl-terminal hydrolase 2 (Homo sapiens), O75604 | 330,000 compounds, 0.01% hits | Potency, µM (titrated, usually from 38.3 µM), without a hit: top-dose activity change, negative = inhibition, most hits filed as inhibitors;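 further: plate controls were DMSO wells for no effect and full inhibition by NEM control for full effect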
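USP2 core (10nM final) preincubated 30min RT with compound in 20mM Tris-HCl pH 8.0, 2mM CaCl2, 2mM beta-mercaptoethanol, 0.05% CHAPS; 25nM Ub-CHOP2 plus 25nM reporter substrate added, fluorescence (Ex485/Em531) read after 60min.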
Starred values were filed as active, the others as inactive; ? = inconclusive; . = not tested or not shown; ! = a repeat was not active. The call rests on the fitted dose curve; in most records, active means well fitted curve in the direction sought with a large enough effect; inconclusive means small, poorly fitted or top-dose-only effect, or another doubt; inactive means no such curve, though single readings can be large; an effect the other way counts as inactive or inconclusive. Potency means the concentration at half of the fitted maximal effect.

SMILES	GLS inh	Tb PFK inh	p53 reactivation	USP2a inh
CCN(CC)c1ccc(NC(=O)c2cc(CN3CCCC3)on2)c(C)c1	41.2%	.	.	.
Cc1ccc(/C(N)=N/OC(=O)c2ccco2)cc1	0.1%	-3.0%	17.8µM*	3.4%
O=C(Nc1ccc(Cl)c(Cl)c1)Oc1ccc(NC(=O)c2ccco2)cc1	13.9%	13.5µM*	9.2%	-1.5%
Cc1ccc(C(=O)NNc2ncnc3c2cnn3C)cc1	5.01µM*	-0.3%	0.3%	-3.1%
Cc1ccc(S(=O)(=O)CCC(=O)OCC(=O)NCc2ccc(F)cc2)cc1	-7.4%	.	.	.
CN(C)c1ccc(-c2noc(-c3ccccc3O)n2)cc1	2.8%	0.4%	7.08µM*	0.0%
COc1cccc(CNC(=O)c2[nH]c3cc(C)ccc3c2Sc2ccccc2)c1	-3.1%	.	.	.
CCN(CC)C(=O)c1sc2c(c1C)c(=O)n(-c1ccc(Cl)c(Cl)c1)c(=O)n2Cc1ccccc1C#N	5.2%	.	.	.
Cc1cc(C)cc(N=c2c([N+](=O)[O-])nn(-c3ccc(Cl)cc3)n2O)c1	-8.9%	6.2%	1.6%	-0.1%
CCc1ccc(C2c3c(-c4ccccc4O)n[nH]c3C(=O)N2Cc2ccncc2)cc1 (stereo not given)	12.6%	.	.	.
NC(=O)c1ccc(NC(=O)CSC2=Nc3ccccc3C3CC=NN23)cc1 (stereo not given)	-14.2%	1.8%	-5.4%	3.4%
O=C1CCCC(O)=C1N=Nc1ccc(C(=O)O)cc1	11.2µM*	-26.0%	3.4%	3.9%
CC(C)CN(C[C@@H](OP(=O)(O)O)[C@H](Cc1ccccc1)NC(=O)O[C@@H]1CCOC1)S(=O)(=O)c1ccc(N)cc1	14.1µM*	.	.	.
COc1ccc(NS(=O)(=O)c2ccc(NC(=S)NCC3CCCO3)cc2)cc1 (stereo not given)	-0.6%	-3.9%	-13.3%	-0.2%
C=NC(C(=O)NC1C(=O)N2C1SC(C)(C)C2C(=O)O)c1ccccc1 (stereo not given)	28.2µM*	.	.	.
COc1ccc(NC(=O)CSc2oc(-c3ccco3)nc2S(=O)(=O)c2ccc(Br)cc2)c(OC)c1	-11.9%	.	.	.
CC(C)C1=CC2=CC[C@@H]3[C@](C)(CCC[C@@]3(C)C(=O)O)[C@H]2CC1	14.1µM*	.	.	.
CCN(CC)c1ccc(N=C2C=CC(=O)C=C2NC(C)=O)cc1	11.2µM*	.	.	.
O=C1CN(C(=O)c2cccc(Br)c2)C(c2ccccc2)c2cc(Cl)ccc2N1 (stereo not given)	7.7%	.	.	.
O=C(O)c1ccc(Cl)c(S(=O)(=O)NCC2CCCO2)c1 (stereo not given)	10µM*	0.2%	4.9%	2.8%
Cc1cc(Cl)ccc1OCCCC(=O)NO	22.4%	13.5µM*	4.3%	0.7%
COc1ccc(OC)c(N2C(=O)[C@@H]3C(c4ccccc4Cl)=NO[C@@H]3C2=O)c1	11.2µM*	-12.1%	-15.8%	-0.6%
O=C(NCCC1=CCCCC1)c1ccc2c(c1)N(Cc1ccc(Cl)cc1)C(=O)c1ccccc1S2(=O)=O	-9.0%	.	.	.
O=C(C(=Cc1ccc(F)cc1)c1ccccc1)c1ccc(O)cc1	11.2µM*	.	.	.
COc1ccc(-c2nnc(SCC(=O)NC3CCCC3)nc2-c2ccc(OC)c(OC)c2)cc1OC	9.3%	.	.	.
SMILES	GLS inh	Tb PFK inh	p53 reactivation	USP2a inh
O=[N+]([O-])c1cc(Cl)ccc1N1CCN(c2ccccc2O)CC1	15.8µM*	0.5%	8.5%	-9.7%
COC(=O)/C(=C\C(=O)c1ccccc1)Nc1cccc(C(F)(F)F)c1	6.4%	-0.4%	28.2µM*	3.0%
COc1cc(C(C#N)N2CCC(c3ccccc3)=N2)ccc1O (stereo not given)	10µM*	1.4%	22.6%	1.3%
O=C(CCn1c(=O)c2sccc2n(Cc2ccccc2F)c1=O)NCc1ccc2c(c1)OCO2	-6.7%	.	.	.
CO/N=C(/C(=O)N[C@@H]1C(=O)N2C(C(=O)O)=C(CSc3cnns3)CS[C@H]12)c1csc(N)n1	31.6µM*	.	.	.
COc1cc(/C=C/C(=O)OCC(=O)Nc2cc(C)c(C)cc2[N+](=O)[O-])ccc1O	6.3%	-0.4%	0.0%	0.0%
COC(=O)c1cc(O)cc(OC)c1Oc1cc(C)cc(O)c1C(=O)O	11.2µM*	-8.5%	8.9%	-5.7%
O=S(=O)(NCC1CCCO1)c1cc(Cl)ccc1Cl (stereo not given)	0.8%	4.4%	0.5%	2.1%
COCCNC(=O)c1cc(-c2ccc3c(c2)OCO3)on1	8.4%	0.9%	20µM*	0.1%
Brc1ccc(Nc2nc(-c3cccnc3)cs2)cc1	?	-8.8%	2.5%	-3.9%
Cc1ccc2c(CC(=O)Nc3c(C(=O)c4ccc(F)cc4)oc4ccccc34)coc2c1C	-2.2%	.	.	.
CCOC(=O)c1c(-c2ccccc2)oc2ccc(NS(=O)(=O)c3ccc(C)cc3C)cc12	-3.6%	.	.	.
O=C(Nc1ccccc1)Nc1cccc(C(F)(F)F)c1	12.7%	0.6%	7.1%	2.0%
COc1cccc(OC)c1C(=O)N[C@@H]1C(=O)N2[C@@H]1SC(C)(C)[C@@H]2C(=O)O	0.0%	.	.	.
COc1cc(/C=N/NC(=O)Cn2cnc3ccccc3c2=O)ccc1O	20µM*	-3.7%	-2.6%	0.7%
COc1cccc(-c2nc(SCc3cccc(Br)c3)n3[nH]c(=O)cc3n2)c1	11.1%	.	.	.
O=[N+]([O-])c1ccc(C=Nc2ccc(Cl)c([N+](=O)[O-])c2)s1	.	23.9µM*	-12.1%	9.2%
O=C(O)c1[nH]c2ccccc2c1C(c1ccccc1)c1c(C(=O)O)[nH]c2ccccc12	11.2µM*	-16.6%	.	-1.2%
CCCCCCCCCCCCCCCC[N+](C)(C)Cc1ccccc1	31.6µM*	.	.	.
CC1(C)S[C@@H]2[C@H](NC(=O)C(C(=O)Oc3ccc4c(c3)CCC4)c3ccccc3)C(=O)N2[C@H]1C(=O)O (stereo not given in full)	7.94µM*	.	.	.
O=C(Cn1c(=O)nc(-c2ccccc2)c2cc(Cl)ccc21)NCCCc1ccccc1	-12.6%	.	.	.
N/C(=N\OC(=O)c1ccco1)c1ccccc1	-0.8%	-4.8%	?	0.1%
O=C(Cc1sc(-c2ccccc2)nc1-c1ccccc1)Nc1ccccc1	1.6%	0.0%	-5.1%	2.9%
Cc1ccc2c(c1)N(C(=O)CCC(=O)NCc1cccs1)CCO2	12.9%	.	.	.
CCN(CC)S(=O)(=O)c1ccc(Cl)c(C(=O)NC2CCN(Cc3ccccc3)CC2)c1	0.1%	-0.9%	2.5%	4.9%
N=C1C(c2nc3ccccc3c(=O)[nH]2)=C(O)CN1CCc1ccccc1	-9.0%	1.7%	-5.0%	0.794µM*
O=C(N/N=C/c1ccc(O)c(O)c1)c1cccc(S(=O)(=O)N2CCCC2)c1	11.2µM*	-20.7%	8.9%	-0.3%
Cc1ccc(NC(=O)Cn2c(=O)n(CCCCC(=O)NCc3ccc4c(c3)OCO4)c(=O)c3ccccc32)cc1	8.0%	.	.	.
